± gives the uncertainty stated by the source. In all, about 9,900 compounds were measured (“viability index relative to DMSO control”: median about 1, lowest 2% from about 0.85 on). The sample holds the lowest values, similar compounds and a random draw of the others, so the mix is not that of the screen.
System: Plasmodium falciparum NF54 stage V gametocytes
Assay: viability index relative to DMSO control (fraction); higher = less gametocyte killing
Settings: 2.5 µM, incubation time: 72 h
Method in brief: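 P. falciparum NF54 stage V gametocytes (serum-free medium, 0.75% gametocytemia, 1.25% hematocrit) were exposed to compound at 2.5 µM for 72 hr at 37°C under low oxygen, then stained with MitoTracker Red CMXRos and saponin for one to two hours. Red particles of 20–70 µm2 in one field per well were counted, and the viability index is that count scaled to the plate mean of solvent-only wells.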

[1] = library set: Broad Institute DOS
[2] = library set: Broad Institute Blood Stage

Row | Structure (SMILES) | viability index [1] | viability index [2]
1 | COc1ccc(NC(=O)N(C)C[C@H]2Oc3c(NC(=O)CCCCCC(=O)Nc4ccccc4N)cccc3C(=O)N([C@@H](C)CO)C[C@@H]2C)cc1 | 0.991 ± 0.081 | –
2 | COc1cccc(S(=O)(=O)N2CC[C@H]3[C@H](CO)Nc4ccc(C#Cc5cccnc5)cc4[C@H]32)c1 | 1.11 ± 0.082 | –
3 | COc1ccccc1CN1CC[C@@H]2[C@H]1c1cc(-c3cccc(C(=O)N(C)C)c3)ccc1N[C@@H]2CO | 1.09 ± 0.028 | –
4 | CCCC(=O)N1C[C@@]2(C1)CN([C@@H](CO)c1c2c2ccc(OC)cc2n1C)C(=O)Nc1cccc(F)c1 | 0.997 ± 0.13 | –
5 | COc1cccc(-c2cccc(-c3nc(C(=O)NCc4ccc(Oc5ccccc5)cc4)cc4c3[C@@H](CCO)N(S(=O)C(C)(C)C)C4)c2)c1 (some centres not stated) | – | 0.799 ± 0.032
6 | COc1ccc2c(c1)n(C)c1[C@H](CO)N(C[C@]3(CCN(C)CC3)c21)C(=O)c1ccc(F)cc1 | 1.05 ± 0.018 | –
7 | O=C(C[C@H]1CC[C@@H](NC(=O)Nc2ccc(C(F)(F)F)cc2)[C@H](CO)O1)NCc1cccc(F)c1 | 0.953 ± 0.14 | –
8 | COc1ccccc1C#Cc1ccc([C@H]2[C@H]3CN(C(=O)C4CCC4)CCCCN3[C@H]2CO)cc1 | 0.971 ± 0.013 | –
9 | C[C@@H]1CN([C@H](C)CO)C(=O)CCCn2nncc2CO[C@@H]1CN(C)S(=O)(=O)c1ccc2c(c1)OCCCO2 | 1.025 ± 0.0016 | –
10 | O=C(c1cccc(F)c1)N1CC2(C1)[C@H](c1ccccc1)[C@@H](CO)N2Cc1ccccn1 | 1.13 ± 0.11 | –
11 | CC(C)C#Cc1ccc([C@@H]2[C@H]3CN(C(=O)Cc4ccccc4)CC(=O)N3[C@H]2CO)cc1 | 0.864 ± 0.047 | –
12 | O=C(Nc1cccc(F)c1)N1CCCCN2[C@H](CO)[C@H](c3ccc(C#Cc4cccnc4)cc3)[C@H]2C1 | 0.848 ± 0.034 | –
13 | CO[C@H](CN(C)Cc1ccc2c(c1)OCO2)[C@H](C)CN(C(=O)c1ccccc1)[C@@H](C)CO | 1.067 ± 0.0074 | –
14 | C[C@@H]1CN([C@@H](C)CO)C(=O)c2cc(NC(=O)Nc3cccc4ccccc34)ccc2O[C@@H](C)CCCCO[C@@H]1CN(C)S(=O)(=O)c1cn(C)cn1 | 0.949 ± 0.081 | –
15 | C[C@@H]1CN([C@H](C)CO)C(=O)c2cc(NS(=O)(=O)c3ccccc3)ccc2O[C@@H](C)CCCCO[C@@H]1CN(C)C(=O)C1CCCCC1 | 1.01 ± 0.13 | –
16 | O=C(Cc1cccnc1)N1CC(=O)N2[C@@H](CO)[C@H](c3ccc(/C=C/c4ccccc4)cc3)[C@@H]2C1 | 1.015 ± 0.0057 | –
17 | C[C@H]1CN([C@@H](C)CO)C(=O)Cc2cc(NC(=O)CCC(F)(F)F)ccc2O[C@H]1CN(C)CC1CC1 | 1.0278 ± 0.00041 | –
18 | C[C@H](CO)N1C[C@H](C)[C@H](CN(C)Cc2cccc(C(F)(F)F)c2)OCc2ccccc2-c2c(n(C)c3ccccc23)C1=O | 0.972 ± 0.029 | –
19 | C[C@@H]1CN([C@H](C)CO)C(=O)CCCn2cc(nn2)CO[C@@H]1CN(C)Cc1ccccc1 | 0.986 ± 0.035 | –
20 | O=C(CN1CCOCC1)N[C@H]1CC[C@H](CCn2cc(C3CC3)nn2)O[C@@H]1CO | 1.16 ± 0.021 | –
21 | C/C=C/c1ccc([C@H]2[C@@H](CO)N(C(=O)NC3CCCCC3)[C@H]2C#N)cc1 | 1.11 ± 0.16 | –
22 | CN(C)CC(=O)N1C[C@@H]2N[C@H](C1)[C@@H]2c1ccc(-c2ccccc2F)cc1 | 0.745 ± 0.074 | –
23 | CC(C)C[C@H]1COCc2cn(nn2)CC[C@@H](Cc2ccc(Cl)cc2)C(=O)N1 | 0.955 ± 0.036 | –

Row | Structure (SMILES) | viability index [1] | viability index [2]
24 | C[C@H]1CCCCO[C@H](CN(C)S(=O)(=O)c2ccc(F)cc2)[C@@H](C)CN([C@@H](C)CO)C(=O)c2cc(N(C)C)ccc2O1 | 1.09 ± 0.17 | –
25 | COc1ccc2c3c([C@@H](CO)N(CC4CCOCC4)C[C@]33CN(Cc4nccs4)C3)n(C)c2c1 | 1.1 ± 0.08 | –
26 | CN(C)CC(=O)N1C[C@@H]2N[C@H](C1)[C@H]2c1ccc(-c2ccccc2F)cc1 | 0.832 ± 0.011 | –
27 | COc1ccc2c3c([C@@H](CO)N(C[C@]33CCN(CC3)C(=O)Nc3cccc(F)c3)C(=O)C3CCCC3)n(C)c2c1 | – | 0.822 ± 0.039
28 | COc1ccc(NC(=O)Nc2cccc3c2O[C@@H](CN(C)Cc2ccc(C(=O)O)cc2)[C@@H](C)CN([C@@H](C)CO)C3=O)cc1 | 0.95 ± 0.17 | –
29 | CN1CCN(C(=O)C[C@H]2CC[C@@H]3[C@H](COC[C@H](O)CN3C(=O)c3ccccc3F)O2)CC1 | 0.986 ± 0.019 | –
30 | COc1ccc(S(=O)(=O)Nc2ccc3c(c2)CC(=O)N([C@H](C)CO)C[C@H](C)[C@@H](CN(C)Cc2ccc(C(=O)Nc4ccccc4N)cc2)O3)cc1 | 1 ± 0.027 | –
31 | C[C@H](CO)N1C[C@H](C)[C@H](CN(C)C(=O)Nc2cccc3ccccc23)Oc2ncccc2C1=O | 0.826 ± 0.021 | –
32 | C/C=C/c1cccc(-c2nc(C(=O)Nc3nccs3)cc3c2[C@@H](CCO)N(C(=O)NC(C)C)C3)c1 | 0.867 ± 0.035 | –
33 | CC(C)(C)[S@@](=O)N1Cc2cc(C(=O)NCCc3ccncc3)nc(-c3cccc(-c4ccccc4)c3)c2[C@H]1CCO | – | 0.763 ± 0.047
34 | C[C@H](CO)N1C[C@H](C)[C@H](CN(C)Cc2ccc(Oc3ccccc3)cc2)Oc2ccc(N(C)C)cc2C1=O | 1.01 ± 0.043 | –
35 | C[C@H](CO)N1C[C@H](C)[C@H](CN(C)C(=O)NC2CCCCC2)OCc2ccccc2-c2ccccc2C1=O | 1.03 ± 0.03 | –
36 | CCc1nc(N2[C@H](CO)[C@H](c3ccccc3-c3ccc(F)cc3)[C@@H]2C#N)sc1C | 1.03 ± 0.12 | –
37 | CCCC(=O)Nc1ccc2c(c1)C(=O)N(C)C[C@@H](OC)[C@@H](C)CN(Cc1ccc(F)cc1)[C@@H](C)CO2 | 0.941 ± 0.11 | –
38 | Cc1cccc(-c2ccc([C@@H]3[C@@H](CO)N4CCCCN(S(=O)(=O)c5ccccc5F)C[C@H]34)cc2)c1 | 0.537 ± 0.053 | –
39 | O=C(Nc1cccc(F)c1)N1CCCCN2[C@@H](CO)[C@@H](c3ccc(C#Cc4cccnc4)cc3)[C@@H]2C1 | 0.979 ± 0.089 | –
40 | OC[C@H]1Nc2ccc(C#Cc3ccc(F)cc3)cc2[C@@H]2[C@H]1CCN2Cc1ccc2c(c1)OCO2 | 1.06 ± 0.019 | –
41 | C[C@@H]1CN([C@H](C)CO)C(=O)CCCn2cc(nn2)CO[C@H]1CN(C)C(=O)Nc1cccc2ccccc12 | 0.99 ± 0.023 | –
42 | Cc1noc(C)c1NC(=O)N[C@@H]1C=C[C@@H](CC(=O)Nc2ccc(-c3ccccc3)cc2)O[C@@H]1CO | 0.979 ± 0.1 | –
43 | CCN(C[C@H]1N[C@H](CO)[C@@H]1c1ccccc1)C(=O)c1ccncc1 | 1 ± 0.019 | –
44 | CCC(=O)NC[C@H]1[C@@H](c2ccc(-c3ccc(C#N)cc3)cc2)[C@@H](CO)N1CCC(F)(F)F | 1.01 ± 0.028 | –
45 | O=C(C[C@@H]1C=C[C@@H](NC(=O)Nc2ccc3c(c2)OCO3)[C@@H](CO)O1)NCCCN1CCOCC1 | 1.02 ± 0.075 | –
46 | C[C@H]1CN([C@@H](C)CO)C(=O)c2c(c3ccccc3n2C)-c2ccccc2CO[C@H]1CN(C)Cc1cccc(C(F)(F)F)c1 | 0.952 ± 0.02 | –

Row | Structure (SMILES) | viability index [1] | viability index [2]
47 | CC(C)NC(=O)Nc1cccc2c1O[C@H](CN(C)C(=O)Nc1ccccc1)[C@H](C)CN([C@@H](C)CO)C2=O | 0.692 ± 0.19 | –
48 | CC(C)CC#Cc1ccc([C@H]2[C@@H](CO)N3CCCCN(C(=O)Nc4ccccc4)C[C@H]23)cc1 | 0.782 ± 0.084 | –
49 | C[C@@H]1CCCCO[C@@H](CN(C)C(=O)C2CCCCC2)[C@@H](C)CN([C@@H](C)CO)C(=O)c2cc(NS(=O)(=O)c3ccccc3)ccc2O1 | 1.08 ± 0.023 | –
50 | N#C[C@@H]1[C@H](c2ccccc2C2=CCCCC2)[C@H](CO)N1C(=O)CN1CCOCC1 | 1.17 ± 0.13 | –
51 | O=C(C[C@@H]1CC[C@H]2NC[C@@H](O)COC[C@@H]2O1)NC1Cc2ccccc2C1 | 0.9847 ± 0.0032 | –
52 | COc1ccc(S(=O)(=O)Nc2ccc3c(c2)CC(=O)N([C@H](C)CO)C[C@@H](C)[C@@H](CN(C)Cc2ccc(C(=O)Nc4ccccc4N)cc2)O3)cc1 | 0.956 ± 0.014 | –
53 | COc1ccccc1-c1cccc(-c2nc(C(=O)N3CCN(C)CC3)cc3c2[C@H](CCO)N([S@@](=O)C(C)(C)C)C3)c1 | 1.03 ± 0.032 | –
54 | C[C@H](CO)N1C[C@H](C)[C@@H](CN(C)C(=O)Nc2ccccc2F)Oc2cc(Br)ccc2S1(=O)=O | 1.01 ± 0.02 | –
55 | C[C@@H]1CN([C@H](C)CO)C(=O)Cc2cc(NC(=O)Nc3ccc(F)cc3)ccc2O[C@H]1CN(C)S(C)(=O)=O | 0.939 ± 0.16 | –
56 | Cc1ccccc1-c1ccc([C@@H]2[C@@H]3CN(S(=O)(=O)Cc4ccccc4)C[C@H]2N3)cc1 | 0.854 ± 0.034 | –
57 | COc1ccc(S(=O)(=O)N(C)C[C@H]2OCCCC[C@H](C)Oc3ccc(NC(=O)Cc4ccccc4)cc3C(=O)N([C@H](C)CO)C[C@@H]2C)cc1 | 0.994 ± 0.022 | –
58 | C[C@@H]1CCCCO[C@H](CN(C)Cc2ccc(C(=O)O)cc2)[C@@H](C)CN([C@@H](C)CO)C(=O)c2cc(N(C)C)ccc2O1 | 1.07 ± 0.11 | –
59 | O=C(c1ccccn1)N1C[C@H]2[C@@H](c3ccccc31)[C@@H](CO)N2C(=O)Nc1ccccc1Cl | 1.05 ± 0.026 | –
60 | CCS(=O)(=O)N1C[C@@]2(C1)CN(CC1CCOCC1)[C@H](CO)c1c2c2ccc(OC)cc2n1C | 0.985 ± 0.037 | –
61 | N#C[C@H]1[C@H](c2ccc(C#Cc3ccccc3F)cc2)[C@@H](CO)N1C(=O)c1cccnc1 | 1.02 ± 0.033 | –
62 | O=C(C[C@H]1C[C@H]2c3cc(NC(=O)C4CCOCC4)ccc3O[C@H]2[C@H](CO)O1)NCc1cccnc1 | 1.086 ± 0.0019 | –
63 | N#Cc1cccc(-c2ccc([C@@H]3[C@@H](CO)N4CCCCN(Cc5ccccc5F)C[C@H]34)cc2)c1 | 0.889 ± 0.028 | –
64 | C[C@@H]1CN([C@@H](C)CO)C(=O)c2cccc(NC(=O)C3CCOCC3)c2O[C@H]1CN(C)C(=O)Nc1cccc2ccccc12 | 0.966 ± 0.063 | –
65 | COc1ccc(S(=O)(=O)N(C)C[C@H]2OCCCC[C@@H](C)Oc3ccc(NC(=O)Cc4ccccc4)cc3C(=O)N([C@@H](C)CO)C[C@@H]2C)cc1 | 1.07 ± 0.17 | –
66 | O=C(Nc1cccc(F)c1)N1CCCCN2[C@H](CO)[C@H](c3ccc(C#Cc4cccnc4)cc3)[C@@H]2C1 | 1.05 ± 0.024 | –
67 | CCCN(C)C[C@H]1Oc2cc(/C=C/c3ccccc3)ccc2S(=O)(=O)N([C@H](C)CO)C[C@@H]1C | 1.02 ± 0.016 | –
